# RORgamma inh – inhibitors of mouse ROR gamma transcriptional activity. 310,000 tested, 5.4% active. Drosophila S2 Gal4-RORgamma UAS-luciferase reporter, 20 h. Potency, µM (series often up to 53.6 µM), for the others: at the top dose activity change, negative = inhibition, hits mostly inhibitors; note: nearly all actives have a fitted effect of over 60% in size
# Target sequence (P51450 whole entry, looked up, the tested form may be a part): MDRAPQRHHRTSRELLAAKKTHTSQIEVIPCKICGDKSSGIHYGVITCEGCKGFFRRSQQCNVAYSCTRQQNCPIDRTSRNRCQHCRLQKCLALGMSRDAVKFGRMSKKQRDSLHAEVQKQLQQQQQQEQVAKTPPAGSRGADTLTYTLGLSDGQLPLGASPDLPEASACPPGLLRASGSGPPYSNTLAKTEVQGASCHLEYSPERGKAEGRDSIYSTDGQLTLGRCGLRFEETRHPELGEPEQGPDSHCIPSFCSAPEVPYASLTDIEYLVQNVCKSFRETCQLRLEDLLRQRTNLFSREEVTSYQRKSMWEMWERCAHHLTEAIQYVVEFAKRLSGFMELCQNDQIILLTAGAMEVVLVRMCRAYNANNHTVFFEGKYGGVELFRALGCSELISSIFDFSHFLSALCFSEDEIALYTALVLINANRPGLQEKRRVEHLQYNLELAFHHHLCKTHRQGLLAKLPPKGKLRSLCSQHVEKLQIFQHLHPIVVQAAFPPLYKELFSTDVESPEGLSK
#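 Compounds are pin-transferred onto Drosophila Schneider cells expressing a copper-inducible Gal4–ROR gamma transactivation domain fusion. After 1 hr, copper sulfate is added to 700 uM final; luciferase is read 20 hr later.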
# Tau fluor cs – counter-screen for tau fibril formation inhibitors | tau K18 P301L Alexa594 fluorescence, heparin fibrillization | Potency, µM (series often up to 57.7 µM), inactives show at the top dose activity change, negative = decrease | 280,000 tested, 0.93% active; note: nearly all actives have a fitted effect of over 55% in size
#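 Human K18 P301L tau (15 uM unlabeled plus 0.24 uM Alexa 594-labeled, final) in 100 mM sodium acetate pH 7 was mixed with compound and 20 uM heparin and incubated 6 hr at 37 C.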
# Tau fibril FP – tau fibrillization inhibition (FP) | P10636 | K18 P301L tau heparin fibrillization, Alexa594 FP, 6 h | Potency, µM (highest dose often 57.7 µM), inactives show at the highest dose activity, negative = inhibition, hits mostly inhibitors | 280,000 tested, 0.39% active | AID 1468; note: nearly all actives have a fitted effect of over 55% in size
# Target sequence (P10636 561-689 P618L limits assumed): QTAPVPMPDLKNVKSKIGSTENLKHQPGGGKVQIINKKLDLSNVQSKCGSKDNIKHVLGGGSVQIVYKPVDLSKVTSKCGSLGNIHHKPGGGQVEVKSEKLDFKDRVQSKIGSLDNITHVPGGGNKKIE
#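 Human K18 P301L fragment (15 uM unlabeled plus 0.24 uM Alexa 594-labeled) in 100 mM sodium acetate pH 7 with compound, aggregation induced by 20 uM heparin for 6 hr at 37 C. ThT (30 uM) added for 1 hr, then Alexa 594 FP read.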
# VP16 counter – Gal4-VP16 reporter inhibition counter-screen | Drosophila S2 Gal4-VP16 UAS-luciferase, luminescence, 20 h | Potency, µM (series often up to 53.6 µM), for the others: top-dose activity, negative = inhibition, most hits filed as inhibitors | 310,000 tested, 3.5% active | AID 2546;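 note: Gal4-VP16 expression switched on by copper sulfate through the metallothionein promoter; nearly all actives have a fitted effect of over 50% in size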
# Tau ThT inhib – tau fibrillization inhibition (ThT binding) | P10636 | recombinant tau K18 P301L (four-repeat tau fragment), heparin-induced fibrillization, ThT fluorescence | Potency, µM (doses to about 57.4 µM), without a hit: at the highest dose activity, negative = inhibition, hits mostly inhibitors | 270,000 tested, 2.1% active | AID 1460; note: nearly all actives have a fitted effect of over 55% in size
#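 Tau K18 P301L fragment (15 uM unlabeled plus 0.24 uM Alexa 594-labeled) in 100 mM sodium acetate pH 7 with compound, fibrillization induced by 20 uM heparin for 6 hr at 37 C. Thioflavin T (30 uM) added, fluorescence read after 1 hr (ex 450, em 510 nm).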
# Numbers without * were called inactive; ? = inconclusive; . = no result shown; [ ] = dose if it differs, or a comment. Compounds with a hit are over-represented: about 7.3% of the library has one in this group of screens. Calls come from the whole dose curve; as a rule, active = well fitted curve in the direction sought with a large enough effect; inconclusive = small, poorly fitted or top-dose-only effect, or another doubt; inactive = no such curve, though single readings can be large; an effect the other way counts as inactive or inconclusive. % is set by controls: 0 for no effect and ±100 for the full control effect; potency is the fitted concentration of half-maximal effect.
SMILES,RORgamma inh,Tau fluor cs,Tau fibril FP,VP16 counter,Tau ThT inhib
COc1ccc(N)cc1-n1c(C)ccc1C,-23%,?,?,0%,3.2µM*
CCOc1cc(/C=N/NC(=O)c2c(-c3ccccc3)noc2C)ccc1O,19%,-22%,-17%,2%,-13%
Cc1ccc(/C=N/NC(=O)c2ccc(C(=O)N/N=C/c3ccc(C)s3)o2)s1,8.9µM*,-4%,0%,-21%,?
COC(=O)c1ccn(CC(=O)NC2CCCCC2)n1,-15%,.,.,-7%,.
COc1cc(CNCCc2ccccc2)cc(Cl)c1OCc1ccccc1,?,-19%,-11%,?,-17%
COc1ccccc1NC(=O)CCNC(=O)c1ccc(C)cc1,-1%,.,.,9%,.
CN(Cc1ccccc1)C(=O)c1[nH]cnc1C(=O)N[C@@H](CCCCNC(=O)OC(C)(C)C)C(=O)OC(C)(C)C,7.1µM*,-10%,5%,?,-4%
COc1ccc(C2=CC(c3ccccc3Cl)n3nc(-c4ccc(C)cc4)nc3N2)cc1 (centres undefined),.,-13%,?,.,-3%
O=C(CNC(=S)NC(=O)c1cccs1)c1ccccc1,8.9µM*,4%,?,?,8%
CCOC(=O)[C@@H]1[C@H]2COc3cc(OC)ccc3[C@@H]2N2C(=O)N(c3ccc(Cl)cc3)C(=O)[C@@]12C,8.9µM*,.,.,?,.
O=C1S/C(=C\c2cccs2)C(=O)N1c1ccc(O)cc1,-41%,.,.,-27%,.
COc1ccccc1Cn1c(=S)[nH]c2cc(C(=O)NCC(OC)OC)ccc2c1=O,-7%,.,.,?,.
O=C(COC(=O)/C=C/c1ccco1)Nc1ncc(Cl)cc1Cl,34%,7%,8%,?,-5%
COc1cccc(/C=C2\SC(=S)N(CCCC(=O)Nc3cc(C)on3)C2=O)c1,2.8µM*,.,.,1.4µM*,.
c1ccc(Nc2ncnc3ccc(-c4ccc5c(c4)OCO5)cc23)cc1,?,?,?,-12%,-5%
O=C(Cc1ccccc1)Nc1cccc(C(=O)O)c1O,-31%,3%,2%,10µM*,2%
CC(=O)/C(N=Nc1nc2c([nH]1)c(=O)n(C)c(=O)n2C)=C(\C)O,1%,-3%,-6%,-1%,?
Cc1cc(C)c(S(=O)(=O)NCC(=O)NCc2cc(=O)n(C)c(=O)n2C)c(C)c1,4%,.,.,2%,.
O=C(Nc1ccc(Cl)cc1)c1ccc(OCC2CCCO2)cc1 (centres undefined),10%,-4%,-2%,0%,-15%
CC(C)CCN(C(=O)c1csnn1)C(C(=O)NC1CCCCC1)c1ccc(F)cc1 (centres undefined),-2%,.,.,8%,.
CNC(=O)c1cc2cc(OC)ccc2oc1=O,17%,-6%,0%,-4%,-13%
S=C(Nc1ccccc1)Nc1ccc(Br)cn1,0.89µM*,6%,4%,5.6µM*,17%
O=C(c1cc(-c2ccc3c(c2)OCO3)on1)N1CCOCC1,10µM*,9%,7%,7.9µM*,-2%
CC(=O)N1CCN(Cc2nc3ccc(Cl)cc3n2CCO)CC1,-1%,.,.,6%,.
Cc1ccc(OCC(=O)NNC(=S)NC(=O)C(C)(C)C)c(Br)c1,11µM*,-11%,-7%,4%,-17%
SMILES,RORgamma inh,Tau fluor cs,Tau fibril FP,VP16 counter,Tau ThT inhib
CCOc1ccc(OCCC(=O)OCC(=O)N2CCN(S(=O)(=O)c3ccc(Cl)cc3)CC2)cc1,11µM*,.,.,18µM*,.
COc1ccc(Nc2nc3c(S(=O)(=O)c4ccccc4)nnn3c3ccc(Cl)cc23)cc1,.,-11%,?,.,11%
CCOC(=O)c1ccc(NC(=O)c2cn(-c3ccccc3)nc2-c2ccc(Br)cc2)cc1,.,?,18µM*,.,-14%
CCOc1ccc(C(C)NC(=S)NC2CCCCC2)cc1 (centres undefined),3.2µM*,-17%,3%,10µM*,-5%
Cc1nc2c(O)cccc2c(=O)[nH]1,-18%,-8%,0%,7%,-12%
CCCOc1ccc(N2C(=O)CC(N(Cc3ccccc3)N=O)C2=O)cc1 (centres undefined),18%,-10%,-3%,?,-4%
CC(=O)Nc1cccc(-c2csc(Nc3ccc(Cl)cn3)n2)c1,0%,13µM*[quencher],-5%,-21%,?
COc1ccc(Cn2c(O)c(/C=N/NC(=O)c3cccnc3)c3ccccc3c2=O)cc1,6.3µM*,?,10%,0%,?
CCOC(=O)Cc1ccc(NC(=O)c2ccc(C(C)(C)C)cc2)cc1,0.2µM*,-27%,6%,?,?
C=CCNC(=S)N/N=C(\C)c1cccc(NC(C)=O)c1,3.5µM*,-6%,-8%,?,-8%
c1coc(-c2nc(-c3ccco3)c(-c3ccco3)nc2-c2ccco2)c1,0%,?,11µM*,-3%,7.9µM*
CCN1/C(=C/C=C/c2oc3ccc(-c4ccccc4)cc3[n+]2CC)Oc2ccc(-c3ccccc3)cc21,13µM*,4µM*[fluorescent],?,0.35µM*,?
Cc1nc(-c2ccc(C(=O)Nc3ccccc3F)cc2)cs1,8.9µM*,2%,7%,8.9µM*,-14%
CCOC(=O)c1c(-c2ccccc2)csc1NC(=O)c1cc(-c2cccc(OC)c2)on1,.,-17%,?,.,32µM*
Cc1ccccc1NC(=S)N(Cc1cccnc1)Cc1ccccc1Cl,2.2µM*,-9%,-6%,-16%,-3%
CCOc1ccc(N(C)S(=O)(=O)c2ccc3c(c2)CCCN3C(C)=O)cc1,.,-19%,1%,.,?
COc1ccc(-n2c(SCc3nc(-c4ccc(C)cc4)no3)nnc2-c2ccncc2)cc1,.,-8%,-2%,.,-11%
CCOc1ccc(-c2nnc(SCC(=O)NCc3ccccc3Cl)o2)cc1,.,-6%,4%,.,-1%
CCOc1ccc(C(=O)NC(=S)Nc2cccnc2)cc1[N+](=O)[O-],14µM*,-14%,-5%,-7%,-18%
CCSc1ncc(Cl)c(C(=O)Nc2ccc(S(=O)(=O)N(C)c3ccccc3)cc2)n1,.,?,-5%,.,-3%
Cc1ccc(NC(=O)c2ccc(CSc3ccccn3)cc2)cc1,14%,-16%,-6%,-11%,-1%
Cc1cc(N=Nc2ccc(C)c(N=Nc3cc(C)c(N)cc3N)c2)c(N)cc1N,-37%,16µM*[quencher],-4%,-14%,4µM*
C/C(=N\NC(=S)Nc1cccc(C)c1)c1cccc(N)c1,4.5µM*,?,18%,3.2µM*,?
O=C(CCCCn1c(=O)c2ccccc2n(CC(=O)Nc2cccc(F)c2)c1=O)NCCc1ccccc1,.,-23%,-13%,.,8%
